{
  "source": "PubChem BioAssay AID2673",
  "about": "(National Center for Advancing Translational Sciences (NCATS), 2010)",
  "note": "Inconclusive results are not listed. Values without a mark were called inactive. Activity calls are given as the source filed them. Calls come from the whole dose curve; as a rule, active = well fitted activation curve with a large enough effect; inconclusive = small, poorly fitted or top-dose-only effect; inactive = no such curve, though single readings can be large or run the other way.",
  "data": [
    {"assay": "qHTS Multiplex Assay to Identify Dual Action Probes in a Cell Model of Huntington: Cytoprotection confirmation (ATP)", "details": "PC12 HttQ103 induced, ATP luminescence 40 h; series mostly up to 46.1 µM; cytoprotection, positive = protection: at the top concentration", "how_it_was_run": "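Cell survival measured by luminescent ATP content (ATPlite) in tebufenozide-induced (100 nM) PC12 HTTQ103-GFP cells treated with compounds, in phenol red-free DMEM with equine and calf serum.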", "units": {"cytoprotection, positive = protection": "%"}, "values": [
      {"smiles": "Cn1nnnc1Sc1ncnc2scc(-c3ccc4c(c3)OCO4)c12", "Potency": "22.4 µM (active)"},
      {"smiles": "Cc1ccccc1-c1csc2ncnc(Sc3nnnn3C)c12", "cytoprotection, positive = protection": 13},
      {"smiles": "O=C(NCc1ccco1)c1cc2ccc(O)cc2oc1=O", "cytoprotection, positive = protection": -11.2},
      {"smiles": "C=CCC(=O)OCCCCCCOc1ccc(C(=O)O)cc1", "cytoprotection, positive = protection": 7.21},
      {"smiles": "CCCn1nc([N+](=O)[O-])c(C(C#N)c2nc3ccccc3s2)c(Cl)c1=O", "note": "(centres undefined)", "cytoprotection, positive = protection": -23.1},
      {"smiles": "COc1ccc2cc3cc(C(=O)N4CCN(c5ccccc5)CC4)oc3nc2c1", "cytoprotection, positive = protection": -12.8},
      {"smiles": "Cn1nnnc1Sc1ncnc2scc(-c3ccccc3C(F)(F)F)c12", "cytoprotection, positive = protection": -2.74},
      {"smiles": "CC(C)(C)n1nnnc1C(c1ccc2ncccc2c1)N1CCSCC1", "note": "(centres undefined)", "cytoprotection, positive = protection": -8.22},
      {"smiles": "CS(=O)(=O)c1ccc([C@H](O)[C@H](CO)NC(=O)C(Cl)Cl)cc1", "cytoprotection, positive = protection": -10.2},
      {"smiles": "Cn1nnnc1Sc1ncnc2scc(-c3cccc(N)c3)c12", "cytoprotection, positive = protection": 3.36},
      {"smiles": "CC(=O)OCC1=C(C(=O)O)N2C(=O)[C@@H](NC(=O)Cc3cccs3)[C@H]2SC1", "cytoprotection, positive = protection": -25.3},
      {"smiles": "COc1ccccc1-n1nnnc1S(=O)(=O)Cc1ccc(Cl)cc1", "cytoprotection, positive = protection": 10.7},
      {"smiles": "Cn1nnnc1Sc1ncnc2scc(-c3ccsc3)c12", "Potency": "11.2 µM (active)"},
      {"smiles": "CC(=O)c1cccc(-c2csc3ncnc(Sc4nnnn4C)c23)c1", "Potency": "10 µM (active)"},
      {"smiles": "Cn1nnnc1Sc1ncnc2scc(-c3ccc(C#N)cc3)c12", "Potency": "10 µM (active)"},
      {"smiles": "Cn1nnnc1Sc1ncnc2scc(-c3cccc(Br)c3)c12", "cytoprotection, positive = protection": -108},
      {"smiles": "COc1ccccc1-c1csc2ncnc(Sc3nnnn3C)c12", "cytoprotection, positive = protection": 23.1},
      {"smiles": "O=C(Nc1ccccc1)C1=C(O)CC(c2ccco2)CC1=Nc1ccccc1", "note": "(centres undefined)", "cytoprotection, positive = protection": -18.2},
      {"smiles": "CN(C)c1ccc(-c2n(C)c3ccccc3[n+]2C)cc1", "cytoprotection, positive = protection": -37.4},
      {"smiles": "CC(C(=O)O)c1ccc(N2Cc3ccccc3C2=O)cc1", "note": "(centres undefined)", "cytoprotection, positive = protection": -67.7},
      {"smiles": "Cn1nnnc1Sc1ncnc2scc(-c3ccccc3Br)c12", "Potency": "35.5 µM (active)"},
      {"smiles": "Cc1ccccc1N=C(N)Nc1ccccc1C", "cytoprotection, positive = protection": -20.4},
      {"smiles": "O=[N+]([O-])c1ccc(O)c2ncccc12", "cytoprotection, positive = protection": -52.7},
      {"smiles": "Cn1nnnc1Sc1ncnc2scc(-c3cccc(S(C)(=O)=O)c3)c12", "cytoprotection, positive = protection": -108}
    ]}
  ]
}
